This passage reports AC50 and outcome results from PubChem BioAssay (EPA / NIEHS).

Activity calls are given as the source filed them. Rule for the calls: active = hit-call score of the fitted dose curve at least 0.9, where 1 is the maximum; inactive = score below 0.9.

Read-out in test [1]: Thrombomodulin, THBD (gene 7056)
The test can be described thus: BSK_CASM3C_Thrombomodulin: BioMAP Diversity Plus: CASM3C Assay for Thrombomodulin Biomarker Activity (AID 2283051).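 Note: thrombomodulin protein level measured by ELISA 24 h after dosing.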 To be noted: primary human coronary artery smooth muscle cells; actives raise or lower the signal.

Read-out in test [2]: Tissue Factor, F3 (gene 2152)
The test can be described thus: BSK_CASM3C_TissueFactor: BioMAP Diversity Plus: CASM3C Assay for Tissue Factor Biomarker Activity (AID 2283052).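 Note: cell surface tissue factor protein level read by ELISA.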 The settings on record: primary human coronary artery smooth muscle cells; actives raise or lower the signal.

Read-out in test [3]: Interferon-gamma inducible Protein 10 (IP10), CXCL10 (gene 3627)
Description: BSK_hDFCGF_IP10: BioMAP Diversity Plus: hDFCGF Assay for Interferon-gamma inducible Protein 10 (IP10) Biomarker Activity (AID 2283053). The settings on record: primary human foreskin fibroblasts; actives raise or lower the signal. The essentials:
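Primary human foreskin fibroblasts exposed to chemicals for 24 h. IP-10 measured by ELISA; changes fitted bidirectionally against DMSO baseline.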

Read-out in test [4]: Urokinase-type plasminogen activator receptor (uPAR), PLAUR (gene 5329)
Description: BSK_CASM3C_uPAR: BioMAP Diversity Plus: CASM3C Assay for Urokinase-type plasminogen activator receptor (uPAR) Biomarker Activity (AID 2283054).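 Note: cell-surface uPAR protein level quantified by ELISA.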 To be noted: primary human coronary artery smooth muscle cells; actives raise or lower the signal.

Read-out in test [5]: Vascular cell adhesion molecule 1 (VCAM1), VCAM1 (gene 7412)
The test can be described thus: BSK_CASM3C_VCAM1: BioMAP Diversity Plus: CASM3C Assay for Vascular cell adhesion molecule 1 (VCAM1) Biomarker Activity (AID 2283055).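 Note: VCAM-1 protein level quantified by ELISA on the cells.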 The settings on record: primary human coronary artery smooth muscle cells; actives raise or lower the signal.

Read-out in test [6]: Collagen III, COL3A1 (gene 1281)
Description: BSK_hDFCGF_CollagenIII: BioMAP Diversity Plus: hDFCGF Assay for Collagen III Biomarker Activity (AID 2283056). The settings on record: primary human foreskin fibroblasts; actives raise or lower the signal. Put shortly:
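ELISA readout of Collagen III in human dermal (foreskin) fibroblasts, taken 24 h post-treatment. Gain or loss relative to DMSO vehicle fitted in both directions.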

Read-out in test [7]: Epidermal growth factor receptor (EGFR), EGFR (gene 1956)
Description: BSK_hDFCGF_EGFR: BioMAP Diversity Plus: hDFCGF Assay for Epidermal growth factor receptor (EGFR) Biomarker Activity (AID 2283057). The settings on record: primary human foreskin fibroblasts; actives raise or lower the signal. The essentials:
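Primary human foreskin fibroblasts (hDFCGF system), sampled 24 h after dosing; EGFR quantified by ELISA. Bidirectional fit relative to DMSO baseline; SRB total-protein staining in parallel cultures for cytotoxicity.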

Read-out in test [8]: Interleukin-8 (IL8), CXCL8 (gene 3576)
The test can be described thus: BSK_hDFCGF_IL8: BioMAP Diversity Plus: hDFCGF Assay for Interleukin-8 (IL8) Biomarker Activity (AID 2283058). The settings on record: primary human foreskin fibroblasts; actives raise or lower the signal. Put shortly:
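IL-8 levels read by ELISA at 24 hours after dosing human skin fibroblast cultures. Parallel SRB staining assessed overt cytotoxicity, and gain or loss of signal was fitted against DMSO control.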

Test [9] is described as follows: BSK_hDFCGF_Proliferation: Cell Proliferation Assessment in the BioMAP Diversity Plus: hDFCGF Assay (AID 2283059).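 Note: curves fitted for both rise and fall of signal versus DMSO baseline.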 To be noted: primary human foreskin fibroblasts. Put shortly: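 Steps: dose primary human dermal fibroblasts (foreskin); […] fix in 10% TCA; stain with 0.1% SRB; read 560 nm; fit gain or loss of signal against DMSO.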
Read-out in test [10]: Macrophage colony-stimulating factor (MCSF), CSF1 (gene 1435)
Description: BSK_hDFCGF_MCSF: BioMAP Diversity Plus: hDFCGF Assay for Macrophage colony-stimulating factor (MCSF) Biomarker Activity (AID 2283060). To be noted: primary human foreskin fibroblasts; actives raise or lower the signal. The essentials:
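M-CSF levels read by ELISA at 24 h post-dosing in human skin fibroblasts. Parallel cultures stained with SRB assessed cytotoxicity at the same time point; response fitted in both directions against the DMSO baseline.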

Read-out in test [11]: Monokine induced gamma interferon (MIG), CXCL9 (gene 4283)
The test can be described thus: BSK_hDFCGF_MIG: BioMAP Diversity Plus: hDFCGF Assay for Monokine induced gamma interferon (MIG) Biomarker Activity (AID 2283063). To be noted: primary human foreskin fibroblasts; actives raise or lower the signal. Put shortly: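 Human primary foreskin fibroblasts in the hDFCGF system, exposed to test chemical for 24 h; MIG measured by ELISA. Bidirectional curve fitting against DMSO negative control as activity baseline.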

Read-out in test [12]: Matrix Metallopeptidase 1 (MMP1), MMP1 (gene 4312)
The test can be described thus: BSK_hDFCGF_MMP1: BioMAP Diversity Plus: hDFCGF Assay for Matrix Metallopeptidase 1 (MMP1) Biomarker Activity (AID 2283064). To be noted: primary human foreskin fibroblasts; actives raise or lower the signal. The essentials:
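Primary human foreskin fibroblasts exposed to chemicals for 24 h; MMP1 measured by ELISA. Cytotoxicity tracked by SRB staining in parallel cultures; bidirectional fit relative to DMSO.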

Read-out in test [13]: Vascular cell adhesion molecule 1 (VCAM1), VCAM1 (gene 7412)
Description: BSK_hDFCGF_VCAM1: BioMAP Diversity Plus: hDFCGF Assay for Vascular cell adhesion molecule 1 (VCAM1) Biomarker Activity (AID 2283065).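 For AC50: VCAM-1 protein level quantified by ELISA after 24 h chemical exposure.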 To be noted: primary human foreskin fibroblasts; actives raise or lower the signal. The essentials:
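ELISA readout of VCAM-1 on human dermal fibroblast primary cultures, 24 h after chemical exposure. Gain or loss of signal fitted in both directions against DMSO baseline.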

Read-out in test [14]: Plasminogen activator inhibitor-1 (PAI1), SERPINE1 (gene 5054)
Description: BSK_hDFCGF_PAI1: BioMAP Diversity Plus: hDFCGF Assay for Plasminogen activator inhibitor-1 (PAI1) Biomarker Activity (AID 2283066). The settings on record: primary human foreskin fibroblasts; actives raise or lower the signal. Put shortly:
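Human foreskin fibroblast primary cells, 24 h chemical exposure; PAI-1 measured by ELISA. Bidirectional fitting relative to DMSO; parallel cultures stained with SRB for total protein to flag overt cytotoxicity.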

Read-out in test [15]: Intercellular Adhesion Molecule 1 (ICAM1), ICAM1 (gene 3383)
Description: BSK_KF3CT_ICAM1: BioMAP Diversity Plus: KF3CT Assay for Intercellular Adhesion Molecule 1 (ICAM1) Biomarker Activity (AID 2283067). The settings on record: primary human keratinocytes with fibroblasts; actives raise or lower the signal. Put shortly: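 Cell-surface ICAM-1 was measured by ELISA 24 h after dosing primary human skin keratinocytes co-cultured with fibroblasts. Parallel SRB staining tracked overt cytotoxicity. Gain or loss of signal was fitted relative to DMSO.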

Read-out in test [16]: Interferon-gamma inducible Protein 10 (IP10), CXCL10 (gene 3627)
The test can be described thus: BSK_KF3CT_IP10: BioMAP Diversity Plus: KF3CT Assay for Interferon-gamma inducible Protein 10 (IP10) Biomarker Activity (AID 2283068). To be noted: primary human keratinocytes with fibroblasts; actives raise or lower the signal. The essentials: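 KF3CT co-culture (keratinocytes + foreskin fibroblasts), 24 h compound, IP-10 by ELISA; bidirectional fit vs DMSO baseline.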

Read-out in test [17]: Interleukin-1 alpha (IL1a), IL1A (gene 3552)
Description: BSK_KF3CT_IL1a: BioMAP Diversity Plus: KF3CT Assay for Interleukin-1 alpha (IL1a) Biomarker Activity (AID 2283070). To be noted: primary human keratinocytes with fibroblasts; actives raise or lower the signal. The essentials:
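Primary human keratinocyte plus foreskin fibroblast co-culture, dosed and measured at 24 h in 96-well plates. IL-1a level quantified by ELISA; bidirectional fit relative to DMSO.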

A short description of test [18]: BSK_hDFCGF_SRB: Viability Assessment in the BioMAP Diversity Plus: hDFCGF Assay (AID 2283061).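 Note: cells exposed to compound for 24 h before the read.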 To be noted: primary human foreskin fibroblasts. The essentials: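 Viability was read as total protein: after 10% TCA fixation, wells were stained with 0.1% sulforhodamine B and read at 560 nm. Primary human foreskin fibroblasts were dosed for 24 h, with bidirectional fitting versus DMSO.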

Test [19] can be described thus: BSK_KF3CT_SRB: Viability Assessment in the BioMAP Diversity Plus: KF3CT Assay (AID 2283069).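 Note: total protein by sulforhodamine B staining as a cytotoxicity measure; read 24 h after compound addition.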 The settings on record: primary human keratinocytes with fibroblasts. Put shortly:
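Human keratinocyte and foreskin fibroblast co-culture exposed to chemical for 24 h. Total protein measured in parallel cultures by 0.1% sulforhodamine B staining after 10% TCA fixation, read at 560 nm; bidirectional fit relative to DMSO.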

Read-out in test [20]: TIMP metallopeptidase inhibitor 1 (TIMP1), TIMP1 (gene 7076)
The test can be described thus: BSK_hDFCGF_TIMP1: BioMAP Diversity Plus: hDFCGF Assay for TIMP metallopeptidase inhibitor 1 (TIMP1) Biomarker Activity (AID 2283062). The settings on record: primary human foreskin fibroblasts; actives raise or lower the signal. The essentials: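 TIMP-1 measured by ELISA 24 h after chemical dosing of primary human skin fibroblasts, with gain or loss fitted relative to DMSO. Parallel SRB staining (560 nm) monitored overt cytotoxicity.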

Regarding `CC(C)Nc1ccc(Nc2ccccc2)cc1`, the AC50 in [1] is 36.6 µM (active); in [2], 13.4 µM (active); in test [3] it was 5.88 µM (active); in test [4] it was 32.9 µM (active); in [5], 27.5 µM (active); in [6], 8.09 µM (active). Also, the concentration at half-maximal activity (AC50) in test [8] is 14 µM (active); in [9] it was 0.464 µM (active); in [10], 6.38 µM (active); in [11], 6.46 µM (active); in test [12], 11.4 µM (active); in test [13], 2.21 µM (active). The AC50 in [14] was 7.9 µM (active); in test [15] it was 20 µM (active); in test [16] it was 32.7 µM (active); in test [17], 24.4 µM (active). Moreover, in [7], the outcome was inactive.
On to `CCCCC(CC)COC(=O)c1c(Br)c(Br)c(Br)c(Br)c1C(=O)OCC(CC)CCCC` (stereo not given), for which the result in test [1], in test [2], in test [3], in test [4], in [5] and in test [6] was inactive. The outcome in test [7], in test [8], in test [9], in test [10], in test [18] and in test [11] was inactive. Also, the outcome in test [12], in test [13], in [14], in [15], in [16] and in test [19] was inactive. For the same compound, the result in [17] was inactive.
As for `c1nc[nH]n1`, the outcome in test [1], in test [2], in [3], in test [4], in test [5] and in test [6] was inactive. The result in test [7], in test [8], in [10], in test [11], in test [12] and in [13] was inactive. Besides, the outcome in test [14], in test [15], in test [16], in test [19] and in test [17] was inactive.
As for `CC(Cl)(Cl)C(=O)O`, the result in [1], in [2], in test [3], in test [4], in [5] and in test [6] was inactive. In addition, the outcome in [7], in test [8], in [10], in [20], in test [11] and in [12] was inactive. The result in test [13], in test [14], in test [15], in test [16], in test [19] and in [17] was inactive.
`NC(=O)C(F)(F)C(F)(F)F`: the outcome in [1], in test [2], in test [3], in test [4], in [5] and in test [6] was inactive. Moreover, the result in [7], in test [8], in test [10], in [18], in test [11] and in test [12] was inactive. The outcome in test [13], in test [14], in [15], in test [16], in test [19] and in test [17] was inactive.
Regarding `ClC(Cl)(Cl)c1ccccc1`, the result in [1], in test [2], in [3], in test [4], in test [5] and in test [6] was inactive. In addition, the outcome in test [7], in test [8], in [10], in test [18], in test [11] and in test [12] was inactive. Besides, the outcome in test [13], in test [14], in test [15], in test [16], in test [19] and in [17] was inactive.
With `CCOP(=S)(OCC)SCn1nnc2ccccc2c1=O`, the result in test [1], in test [2], in test [3], in test [4], in test [5] and in test [6] was inactive. Further, the outcome in [7], in test [8], in test [20], in test [11], in test [12] and in test [13] was inactive. Besides, the result in test [14], in test [15], in test [16], in test [19] and in test [17] was inactive. Moreover, the AC50 in test [10] was 20 µM (active).
